Bioassay records: PubChem BioAssay, National Center for Advancing Translational Sciences (NCATS)
Compounds with a hit are over-represented: about 4.4% of the library has one in this group of screens.
p53ts 32C tox = kills p53ts cells at the permissive temperature; H1299-p53A138V at 32C, ATP luminescence viability, 24 h; Potency, µM (doses to about 46.1 µM), for inactives: at the top dose activity change, negative = cytotoxicity, most hits filed as cytotoxic; actives 0.93% (n = 130,000);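 further: 0% = DMSO and -100% = full killing by reference compound; nearly all actives have a fitted effect of over 55% in size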
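Viability by ATPlite luminescence after 24 h compound treatment (up to 46 uM) at the permissive 32C. Cells are H1299 carrying p53 A138V. Scale runs from DMSO basal to 100 uM tamoxifen as full kill; AC50 from Hill fits.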
ALOX12 inhib = blocks human 12-lipoxygenase activity; P18054; purified 12-hLO, xylenol orange hydroperoxide absorbance; Potency, µM (titrated, usually from 57.1 µM), inactives show top-dose activity change, negative = inhibition, usual class: inhibitors; actives 0.12% (n = 150,000); AID 1452; further: nearly all actives have a fitted effect of over 55% in size
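Hydroperoxide formation by human 12-lipoxygenase from 40 uM arachidonic acid was followed colorimetrically via ferric-xylenol orange complex, using the 573/405 nm absorbance ratio. Enzyme concentration was 150 nM, with 30 min reaction at room temperature.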
HPGD inh = inhibitors of human 15-hydroxyprostaglandin dehydrogenase (HPGD); purified HPGD, NADH fluorescence kinetic, PGE2 substrate; actives 4.3% (n = 150,000); P15428; Potency, µM, without a hit: at the highest dose activity change, negative = inhibition, actives largely listed as inhibitors; active means well fitted inhibition curve with a large enough effect, not every such curve was filed as active; inconclusive means small, poorly fitted or top-dose-only effect, or another doubt; inactive means no such curve, though single readings can be large or run the other way
Target sequence (P15428 whole entry, looked up): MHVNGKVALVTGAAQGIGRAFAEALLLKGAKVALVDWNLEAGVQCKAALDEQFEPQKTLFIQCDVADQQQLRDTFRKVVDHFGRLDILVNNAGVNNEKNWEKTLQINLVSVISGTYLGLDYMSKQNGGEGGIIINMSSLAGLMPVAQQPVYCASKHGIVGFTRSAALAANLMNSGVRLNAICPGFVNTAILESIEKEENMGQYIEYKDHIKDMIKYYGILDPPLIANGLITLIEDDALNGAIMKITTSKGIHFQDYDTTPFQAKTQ
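NADH formation kinetics: reaction with 30 uM PGE2 and 1 mM NAD+ (final), 20 nM enzyme, Tris-HCl pH 8 with Tween 20, after 15 min compound preincubation at room temperature. Fluorescence change, last versus first of five reads.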
p53ts 39C kill = cytotoxicity in p53ts cells at nonpermissive temperature. AID 902. Potency, µM (highest dose often 46.1 µM), without a hit: at the top dose activity change, negative = cell killing, most hits filed as cytotoxic. actives 1.5% (n = 130,000). H1299-p53A138V viability at 39C, ATP luminescence, 24 h; further: nearly all actives have a fitted effect of over 55% in size
The depositor's hits bear a star; ? = inconclusive; · = no result shown; ! = a repeat was not active; [ ] = another dose, or the depositor's remark. Unless noted, the call rests on the fitted dose curve; in most records, active means well fitted curve in the direction sought with a large enough effect; inconclusive means small, poorly fitted or top-dose-only effect, or another doubt; inactive means no such curve, though single readings can be large; an effect the other way counts as inactive or inconclusive. Unless noted, on the % scale 0 is the no-effect control and ±100 the full control effect; potency means the concentration at half of the fitted maximal effect.

SMILES	p53ts 32C tox	ALOX12 inhib	HPGD inh	p53ts 39C kill
Fc1ccc(-n2ncc3c(N4CCCCCC4)ncnc32)cc1	?	·	·	5µM*
S=c1[nH]nc(-c2cccnc2)n1/N=C/C=C/c1ccccc1	·	-2%	13µM*	·
CCOc1ccc(-c2ccc(C=O)o2)c([N+](=O)[O-])c1	·	-6%	?	·
O=C(Nc1ccc(F)c(F)c1)C1CCCN1S(=O)(=O)c1cccc2nsnc12 (stereo not drawn)	3%	·	·	-7%
CCN1C(=O)[C@H]2[C@H]3[C@H](O)[C@H](O)C/C(=N/OC[C@@H](O)[C@H]4O[C@H]5OC(C)(C)O[C@H]5[C@@H]4O)[C@@H]3CC[C@@H]2C1=O	1%[9.22 µM]	·	·	4%[9.22 µM]
COCC(=O)Nc1ccc(C(C)C)cc1	·	-5%	18µM*	·
O=C(c1ccc(CN2CCc3ccccc3C2)cc1)N1CCc2ccccc2C1	·	2%	3.2µM*	·
CCOC(=O)CSC1=NC(=O)/C(=C\c2ccc(OC(C)=O)cc2)S1	·	-5%	25µM*	·
CCOC(=O)c1[nH]c(COC(=O)C2CC(=O)N(Cc3ccccc3)C2)c(C(=O)OCC)c1C (stereo not drawn)	9%	-16%	28µM*	1%
Cc1c(O)c(O)cc2c1oc1c3ccccc3oc(=O)c21	3%	-15%	-27%	-4%
COc1cccc(-c2cc(NCc3cccs3)ncn2)c1	25µM*	-1%	?	?
COc1ccc(C(=O)N/N=C/c2cc3ccccc3[nH]c2=S)cc1	·	18µM*	1.3µM*	·
COc1cc2c(-c3cccc(Cl)c3)nc3c(c(C)nn3-c3ccccc3)c2cc1OC	1%	·	·	12%
O=C(c1ccco1)N(CCC(c1ccccc1)c1ccco1)Cc1ccccc1 (stereo not drawn)	·	-3%	-20%	·
S=c1[nH]nc(C2CC2c2ccc(Cl)cc2)n1-c1ccc(Cl)cc1 (stereo not drawn)	·	-29%	5µM*	·
O=c1c(N2CCN(c3cccc(C(F)(F)F)c3)CC2)csc2ccccc12	-18%	·	·	15%
COc1ccccc1OCc1nc(C#N)c(NCc2ccc(C)cc2)o1	2%	·	·	-11%
CCOC(=O)c1noc2ncnc(NCc3ccccc3OC)c12	3%	·	·	8%
COc1ccc(-c2nc3cnc(N4CCN(C)CC4)nc3n(-c3ccc(OC)cc3)c2=O)cc1	-6%	·	·	-4%
COC(=O)[C@@H](NC(=O)Nc1ccc(C(C)=O)cc1)C(C)C	2%	-1%	-14%	3%
Cc1[nH]c(=S)sc1Cc1ccc(Cl)c(Cl)c1	·	?	16µM*	·
Cc1ccc(C)n1-n1cnc2sc(-c3ccccc3)cc2c1=O	-4%	5%	28µM*	-13%
O=C(NCc1nc2ccccc2[nH]1)c1ccc(Cl)c(S(=O)(=O)N2CCCC2)c1	-1%	2%	-3%	3%
O=C(CSc1nc2ccccc2n1Cc1c(F)cccc1Cl)N1CCN(c2ccc(F)cc2)CC1	-10%	·	·	?
Cc1cc(C)nc(SCc2nnc(SCC(=O)Nc3nc(-c4ccccc4)cs3)n2-c2ccccc2)n1	·	4%	-14%	·
SMILES	p53ts 32C tox	ALOX12 inhib	HPGD inh	p53ts 39C kill
O=C(Nc1ccc(N2CCOCC2)c(Cl)c1)c1ccc(Br)o1	?	0%	25µM*	-24%
CC(C)C1S/C(=N/N=C/c2cccs2)NC1=O (stereo not drawn)	·	5%	25µM*	·
Cc1ccc(C(=O)c2c(C)oc3c2C(=O)C(=O)c2ccccc2-3)cc1	·	?	20µM*	·
CCc1nnc(NC(=O)c2ccc(OC)cc2OC)s1	16µM*	-5%	-11%	?
CCOC(=O)CSc1nc2sc3c(c2c(=O)n1-c1ccccc1)CCC(C(C)(C)C)C3 (stereo not drawn)	7%	·	·	25%
CCOC(=O)c1ccc(N2C(=O)c3n[nH]c(-c4cccs4)c3C2c2ccc(CC)cc2)cc1 (stereo not drawn)	?	·	·	10µM*
CCCCN1C(=O)/C(=C2\SC(N3CCCCC3)=NC2=O)c2ccccc21	13µM*	-3%	22µM*	16µM*
N#Cc1ccc(OC(=O)c2cc(-c3ccc4c(c3)OCCO4)on2)cc1	?	·	·	13µM*
O=C(CSc1ncn[nH]1)c1ccccc1	-4%	-17%	22µM*	10%
O=C(Nc1ccc(Cl)cc1)c1cc(S(=O)(=O)N2CCCc3ccccc32)ccc1F	9%	·	·	39%
O=C(NCCCN1CCOCC1)c1ccc(-n2nc(C(F)(F)F)cc2-c2cccs2)cc1	·	4%	-5%	·
Cn1cccc1CC(=O)NNC(=S)Nc1ccc(Cl)cc1	·	-7%	-29%	·
COc1ccc(/C=C(\C#N)C(=O)NCC2CCCO2)cc1OC (stereo not drawn)	·	-5%	22µM*	·
COc1ccc(C(=O)COC(=O)C(CC(C)C)N2C(=O)c3ccccc3C2=O)cc1 (stereo not drawn)	16µM*	-7%	-12%	?
COc1ccc(/C=C2\N=C(SC)SC2=O)cc1OC	·	-6%	-14%	·
